Experimental data from PubChem BioAssay (NCI).
About 79,000 compounds went through this panel and 15% of them were active in at least one assay; those are over-represented in the sample as a whole. Activity calls are given as the source filed them. Rule as the data show it: active = growth inhibition above about 70%; inactive = the rest.

How the values were obtained:
[1] = NCI Yeast Anticancer Drug Screen. Data for the mec2-1 strain (AID 157); conditions: S. cerevisiae mec2-1 strain, active compounds read high
In short: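 Growth inhibition is read against vehicle-treated controls after compound exposure of the mec2-1 yeast strain, which is defective in DNA damage repair or cell cycle control.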

[2] = NCI Yeast Anticancer Drug Screen. Data for the sgs1 mgt1 strain (AID 161);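 also: 0% = growth of cultures given vehicle only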; conditions: S. cerevisiae sgs1 mgt1 strain, active compounds read high
In short: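 Compounds are added to genetically altered yeast, and growth is compared with cultures given vehicle alone to give percent inhibition.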

[3] = NCI Yeast Anticancer Drug Screen. Data for the CLN2oe strain (AID 163);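 also: 0% = growth of vehicle-only control cultures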; conditions: S. cerevisiae CLN2oe strain, active compounds read high
In short: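 Compound-treated yeast; growth vs vehicle ctrl = % inhibition. Genetically altered strain (cell-cycle control).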

[4] = NCI Yeast Anticancer Drug Screen. Data for the cln2 rad14 strain (AID 165);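 also: 0% = growth equal to vehicle treated cultures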; conditions: S. cerevisiae cln2 rad14 strain, active compounds read high
In short: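 Growth inhibition, relative to vehicle-treated controls, is the read-out. The test organism is a yeast strain with defined genetic alterations, cln2 rad14.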

[5] = NCI Yeast Anticancer Drug Screen. Data for the bub3 strain (AID 167); conditions: S. cerevisiae bub3 mutant strain, active compounds read high
In short: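 Readout: yeast growth inhibition, expressed relative to vehicle-only wells. The test organism is a mutant strain from a panel with lesions in DNA repair or checkpoint genes.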

[6] = NCI Yeast Anticancer Drug Screen. Data for the wt2 strain (AID 169);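 also: 0% = growth of vehicle-treated yeast cultures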; conditions: S. cerevisiae wt2 strain growth inhibition, active compounds read high
In short: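 Compound exposure of yeast; growth compared with vehicle controls; inhibition reported.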

[7] = NCI Yeast Anticancer Drug Screen. Data for the mlh1 strain (AID 171);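 also: 0% = growth of vehicle-treated control cultures of the same strain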; conditions: S. cerevisiae mlh1 strain growth inhibition, active compounds read high
In short: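 Compounds are applied to a genetically altered yeast strain, and its growth is compared with that of vehicle-treated cultures to give percent inhibition.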

[8] = NCI Yeast Anticancer Drug Screen. Data for the sgs1 strain (AID 173);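 also: 0% = growth of vehicle-only control cultures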; conditions: S. cerevisiae sgs1 mutant, active compounds read high
In short: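 Compounds applied to genetically altered yeast; growth compared with vehicle-treated cultures to give % inhibition.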

[9] = NCI Yeast Anticancer Drug Screen. Data for the rad18 strain (AID 177); conditions: S. cerevisiae rad18 mutant growth inhibition, active compounds read high
In short: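 Compounds are applied to a repair-deficient yeast strain, and growth is compared with that of vehicle-treated cultures to give percent inhibition.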

[10] = NCI Yeast Anticancer Drug Screen. Data for the rad52 strain (AID 147);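 also: 0% = growth of vehicle-treated control cultures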; conditions: S. cerevisiae rad52 mutant growth inhibition, active compounds read high
In short: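 DNA repair-defective yeast; compound exposure; growth scored against vehicle controls.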

[11] = NCI Yeast Anticancer Drug Screen. Data for the wt1 strain (AID 149);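 also: 0% = growth of vehicle-treated wt1 cultures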; conditions: S. cerevisiae wt1 strain (SPY 50644) growth inhibition, active compounds read high
In short: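 Growth inhibition read against vehicle controls after compound exposure of the wt1 yeast strain.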

[12] = NCI Yeast Anticancer Drug Screen. Data for the mgt1 strain (AID 153); conditions: S. cerevisiae mgt1 mutant growth inhibition, active compounds read high
In short: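 Growth inhibition relative to vehicle controls was scored for the mgt1 yeast strain after compound exposure.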

[13] = NCI Yeast Anticancer Drug Screen. Data for the rad50 strain (AID 155);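 also: 0% = growth of vehicle-only cultures of the same strain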; conditions: S. cerevisiae rad50 strain growth inhibition, active compounds read high
In short: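 Readout: growth inhibition relative to vehicle-treated cultures. Compound exposure was carried out in a genetically defined yeast strain deficient in DNA damage repair.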

[14] = NCI Yeast Anticancer Drug Screen. Data for the rad14 strain (AID 159);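 also: 0% = growth of vehicle-treated control cultures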; conditions: S. cerevisiae rad14 strain growth inhibition, active compounds read high
In short: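 Growth inhibition vs vehicle controls; genetically altered yeast strain (DNA damage repair defect) treated with test compounds.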

[15] = NCI Yeast Anticancer Drug Screen. Data for the mlh1 rad18 strain (AID 175); conditions: S. cerevisiae mlh1 rad18 strain growth inhibition, active compounds read high
In short: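 Cells of a genetically altered yeast strain, deficient in DNA damage repair, were treated with compound. Their growth was then compared with that of vehicle-treated cultures to give inhibition.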

[16] = at 5.0 µM (retest, dose inferred, filed as 0.5)
[17] = at 50.0 µM (retest, dose inferred, filed as 5.0)

Measured: growth inhibition

COC(=O)CC1CCc2c(ccc3ccccc23)C1(C)C(=O)OC (stereo unspecified)
active: [2]; [17] 80% | [5]; [17] 75% | [5]; at 100.0 µM 71% | [8]; at 100.0 µM 79%
inactive: [1]; [16] -5% | [1]; at 11.0 µM -2% | [1]; at 33.0 µM -7% | [1]; [17] 28% | [1]; at 50.0 µM -1.05% | [1]; at 100.0 µM 6% | [2]; [16] -2% | [2]; at 50.0 µM 66% | [3]; at 1.2 µM -4% | [3]; at 3.7 µM -5% | [3]; at 11.0 µM -11% | [3]; at 33.0 µM -21% | [3]; at 100.0 µM 0% | [4]; [16] -3% | [4]; [17] 11% | [4]; at 50.0 µM 1.4% | [5]; at 1.2 µM 3% | [5]; at 3.7 µM 2% | [5]; [16] 2% | [5]; at 11.0 µM 6% | [5]; at 33.0 µM 46% | [5]; at 50.0 µM 63.5% | [6]; at 1.2 µM 1% | [6]; at 3.7 µM -8% | [6]; at 11.0 µM -1% | [6]; at 33.0 µM -5% | [6]; at 100.0 µM 12% | [7]; at 1.2 µM -5% | [7]; at 3.7 µM -2% | [7]; at 11.0 µM 0% | [7]; at 33.0 µM 14% | [7]; at 100.0 µM 57% | [8]; at 1.2 µM -24% | [8]; at 3.7 µM -30% | [8]; at 11.0 µM -18% | [8]; at 33.0 µM 13% | [9]; at 1.2 µM -10% | [9]; at 3.7 µM -4% | [9]; at 11.0 µM -2% | [9]; at 33.0 µM -3% | [9]; at 100.0 µM 20%

COc1ccc(C(=O)c2ccccc2C(=O)c2ccccc2OC)cc1
active: [5]; [17] 79%
inactive: [10]; at 1.2 µM -1% | [10]; at 3.7 µM -2% | [10]; at 11.0 µM 1% | [10]; at 33.0 µM 6% | [10]; at 100.0 µM 14% | [11]; at 1.2 µM -2% | [11]; at 3.7 µM 1% | [11]; at 11.0 µM -6% | [11]; at 33.0 µM -7% | [11]; at 100.0 µM -4% | [12]; at 1.2 µM -1% | [12]; at 3.7 µM -1% | [12]; at 11.0 µM -2% | [12]; at 33.0 µM -1% | [12]; at 100.0 µM 7% | [13]; at 1.2 µM -1% | [13]; at 3.7 µM 1% | [13]; [16] 7% | [13]; at 11.0 µM -1% | [13]; at 33.0 µM 4% | [13]; [17] 46% | [13]; at 50.0 µM 12.8% | [13]; at 100.0 µM 10% | [1]; at 1.2 µM -2% | [1]; at 3.7 µM 1% | [1]; [16] -10% | [1]; at 11.0 µM 1% | [1]; at 33.0 µM 7% | [1]; [17] 16% | [1]; at 50.0 µM 10.1% | [1]; at 100.0 µM 11% | [14]; at 1.2 µM -3% | [14]; at 3.7 µM -5% | [14]; at 11.0 µM -5% | [14]; at 33.0 µM -1% | [14]; at 100.0 µM 8% | [2]; [16] 17% | [2]; [17] 55% | [2]; at 50.0 µM 15.4% | [3]; at 1.2 µM 2% | [3]; at 3.7 µM -15% | [3]; at 11.0 µM 0% | [3]; at 33.0 µM 7% | [3]; at 100.0 µM 24% | [4]; [16] 9% | [4]; [17] 35% | [4]; at 50.0 µM 13.7% | [5]; at 1.2 µM -1% | [5]; at 3.7 µM 3% | [5]; [16] 16% | [5]; at 11.0 µM 7% | [5]; at 33.0 µM 27% | [5]; at 50.0 µM 39.5% | [5]; at 100.0 µM 43% | [6]; at 1.2 µM -1% | [6]; at 3.7 µM -2% | [6]; at 11.0 µM -5% | [6]; at 33.0 µM -2% | [6]; at 100.0 µM 1% | [7]; at 1.2 µM 1% | [7]; at 3.7 µM -2% | [7]; at 11.0 µM -1% | [7]; at 33.0 µM 4% | [7]; at 100.0 µM 15% | [8]; at 1.2 µM -1% | [8]; at 3.7 µM -2% | [8]; at 11.0 µM 0% | [8]; at 33.0 µM 9% | [8]; at 100.0 µM 15% | [15]; [16] 30% | [15]; [17] 68% | [15]; at 50.0 µM 20.7% | [9]; at 1.2 µM -1% | [9]; at 3.7 µM -5% | [9]; at 11.0 µM -4% | [9]; at 33.0 µM 3% | [9]; at 100.0 µM 12%

CCN(CC)CCOc1cc(C)c2cc(Cc3ccccc3)ccc2n1
active: [10]; at 100.0 µM 82% | [11]; at 100.0 µM 71% | [12]; at 100.0 µM 98% | [13]; at 50.0 µM 88.2% | [13]; at 100.0 µM 92% | [1]; at 50.0 µM 82.7% | [1]; at 100.0 µM 84% | [2]; at 50.0 µM 96% | [5]; at 50.0 µM 88.2% | [5]; at 100.0 µM 81% | [6]; at 100.0 µM 94% | [7]; at 100.0 µM 94% | [8]; at 100.0 µM 96% | [15]; at 50.0 µM 96% | [9]; at 100.0 µM 99%
inactive: [10]; at 1.2 µM -1% | [10]; at 3.7 µM 2% | [10]; at 11.0 µM 2% | [10]; at 33.0 µM 18% | [11]; at 1.2 µM 0% | [11]; at 3.7 µM 1% | [11]; at 11.0 µM -1% | [11]; at 33.0 µM 3% | [12]; at 1.2 µM 2% | [12]; at 3.7 µM 5% | [12]; at 11.0 µM 10% | [12]; at 33.0 µM 35% | [13]; at 1.2 µM -40% | [13]; at 3.7 µM -2% | [13]; [16] 7% | [13]; at 11.0 µM -1% | [13]; at 33.0 µM 13% | [13]; [17] 57% | [1]; at 1.2 µM -2% | [1]; at 3.7 µM -3% | [1]; [16] -2% | [1]; at 11.0 µM 1% | [1]; at 33.0 µM 17% | [1]; [17] 8% | [2]; [16] 5% | [2]; [17] 47% | [3]; at 1.2 µM -4% | [3]; at 3.7 µM -9% | [3]; at 11.0 µM 0% | [3]; at 33.0 µM 15% | [3]; at 100.0 µM 52% | [4]; [16] 2% | [4]; [17] -5% | [4]; at 50.0 µM 53.9% | [5]; at 1.2 µM 2% | [5]; at 3.7 µM 1% | [5]; [16] 2% | [5]; at 11.0 µM 9% | [5]; at 33.0 µM 38% | [5]; [17] 13% | [6]; at 1.2 µM -1% | [6]; at 3.7 µM -2% | [6]; at 11.0 µM 2% | [6]; at 33.0 µM 13% | [7]; at 1.2 µM 0% | [7]; at 3.7 µM 1% | [7]; at 11.0 µM 11% | [7]; at 33.0 µM 28% | [8]; at 1.2 µM 0% | [8]; at 3.7 µM 3% | [8]; at 11.0 µM 12% | [8]; at 33.0 µM 35% | [15]; [16] 5% | [15]; [17] 28% | [9]; at 1.2 µM 3% | [9]; at 3.7 µM 15% | [9]; at 11.0 µM 28% | [9]; at 33.0 µM 65%
